# Measured values published in PubChem BioAssay.
# Active and inactive are the calls of the source.
# Tests used:
# [1] = binders of probe aFSTL3 on microarray, primary screen, stem cell growth factor project, biochemical, small-molecule microarray, fluorescence 635/667 (AID 1064); conditions: higher = more signal;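 further: measures binding of the biotinylated anti-FSTL3 antibody to printed compounds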
# [2] = binders from COS7 lysate, DM2A8 probe, primary screen, torsin A project, cell lysate, small-molecule microarray, fluorescence 635/667 (AID 1065); conditions: higher = more signal, COS7 lysate expressing mutant human TOR1A
# [3] = binders of probe aFGF2 on microarray, primary screen, stem cell growth factor project, biochemical, small-molecule microarray, fluorescence 635/667 (AID 1067); conditions: higher = more signal;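 further: measures binding of biotinylated aFGF2 protein to printed compounds on slides; z-score merges feature fluorescence and signal-to-noise across triplicate slides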
# [4] = binders of probe aFGF10 on microarray, primary screen, stem cell growth factor project, biochemical, small-molecule microarray, fluorescence 635/667 (AID 1071); conditions: higher = more signal;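 further: score merges 667 nm spot intensity and signal to noise from triplicate slides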
# [5] = target: Neurogenic locus notch homolog protein 2 (Homo sapiens) (UniProt Q04721); test: Notch2 binders on small-molecule microarrays, primary screen, biochemical, small-molecule microarray, 635 nm fluorescence, stem cell growth factors (AID 1073); conditions: Notch2 binding, higher = more signal
# [6] = target: Pro-neuregulin-1, membrane-bound isoform (Homo sapiens) (UniProt Q02297); test: NRG1 binders on small-molecule microarrays, primary screen, psychiatric disease protein project, biochemical, small-molecule microarray, fluorescence 635/667 (AID 1075); conditions: NRG1 binding, 635 nm fluorescence, higher = more signal;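 further: score combines 667 nm spot fluorescence with signal to noise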
# [7] = test system: Neuregulin-1 EGF-like domain; test: binders of neuregulin-1 EGF-like domain, primary screen, biochemical, small-molecule microarray, 635 nm fluorescence (AID 1081); conditions: small-molecule microarray binding, higher = more signal;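 further: binding of the protein to compounds printed on small-molecule microarray slides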
# [8] = FRG1 promoter luciferase signal modulators, primary screen, FRG1 inhibition for FSHD, cell-based, C2C12 myotubes, firefly/Renilla luciferase, luminescence (AID 1084); conditions: higher = more signal, called active from +8 up or from −8 down
# [9] = binders of probe aFST on microarray, primary screen, stem cell growth factor project, biochemical, small-molecule microarray, fluorescence 635/667 (AID 1086); conditions: higher = more signal;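 further: score merges 667 nm fluorescence with signal-to-noise of each printed compound spot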
# [10] = binders of probe aHhip on microarray, primary screen, stem cell growth factor project, biochemical, small-molecule microarray, fluorescence 635/667 (AID 1087); conditions: higher = more signal;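 further: score merges spot fluorescence at 667nm with spot signal to noise ratio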
# [11] = test system: PRMT1 (protein arginine N-methyltransferase 1); test: PRMT1 binders on small-molecule microarrays, primary screen, biochemical, small-molecule microarray, 635 nm fluorescence (AID 1088); conditions: small-molecule microarray binding, higher = more signal;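 further: binding of Prmt1 protein to compounds spotted on small-molecule microarray slides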
# [12] = yeast growth modulation, basal conditions, primary screen, YJM789 clinical isolate, OD600, 24 h (AID 1089);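 further: growth of clinical yeast isolate S. cerevisiae YJM 789 seeded 1000 cells per well; test concentration not given here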; conditions: S. cerevisiae YJM789 growth, higher = more signal, called active from +8 up or from −8 down
# [13] = fission yeast growth modulation, primary screen, strain 972, OD600, 24 h, no modulator (AID 1090);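 further: basal condition with compound alone and no growth modifier present; test concentration not given here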; conditions: S. pombe 972 growth, higher = more signal, called active from +8 up or from −8 down
# [14] = S. cerevisiae growth modulation with rapamycin, primary screen, strain BY4716, OD600, 96 h (AID 1091); conditions: higher = more signal, called active from +8 up or from −8 down; further: test concentration not given here
# [15] = target: Torsin-1A-interacting protein 2 (Homo sapiens) (UniProt Q8NFQ8); test: LULL1 binders on small-molecule microarray, primary screen, cell lysate, human LULL1 lysate, 635/667 nm fluorescence (AID 1092); conditions: hLULL1 lysate binding, 635 nm fluorescence, higher = more signal;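 further: probe is lysate of COS7 cells overexpressing human LULL1; score merges per-feature 667 nm fluorescence with signal-to-noise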
# [16] = E. coli growth modulation, two-sided OD650, primary screen, E. coli filamentation project, strain DRC41, 24 h (AID 1093); conditions: OD650, 24 h, higher = more signal, called active from +8 up or from −8 down;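 further: MC1000 strain lacking acrAB efflux and sulA so SOS filamentation is blocked; test concentration not given here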
# [17] = small-molecule microarray binders of probe aLefty2, primary screen, biochemical, biotinylated probe, 635/667 nm fluorescence (AID 1094); conditions: higher = more signal;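 further: score merges spot fluorescence near 667 nm with spot signal-to-noise ratio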
# [18] = test system: Noggin (protein binding on small-molecule microarray); test: Noggin binders on small-molecule microarray, primary screen, biochemical, 635/667 nm fluorescence (AID 1095); conditions: 635 nm fluorescence, higher = more signal;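 further: score merges 667 nm feature fluorescence with signal to noise over triplicate slides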
# [19] = target: Neurogenic locus notch homolog protein 3 (Homo sapiens) (UniProt Q9UM47); test: NOTCH3 binders on small-molecule microarray, primary screen, biochemical, 635/667 nm fluorescence (AID 1096); conditions: NOTCH3 binding, 635 nm fluorescence, higher = more signal
# [20] = small-molecule microarray binders of probe aEGFR, primary screen, biochemical, biotinylated probe, 635/667 nm fluorescence (AID 1097); conditions: higher = more signal;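 further: probe is a biotinylated anti-EGFR antibody binding compounds printed on slides; score combines fluorescence near 667 nm and signal to noise of each spot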
# Torsin-1A-interacting protein 2 (Homo sapiens), sequence (Q8NFQ8 whole entry, looked up): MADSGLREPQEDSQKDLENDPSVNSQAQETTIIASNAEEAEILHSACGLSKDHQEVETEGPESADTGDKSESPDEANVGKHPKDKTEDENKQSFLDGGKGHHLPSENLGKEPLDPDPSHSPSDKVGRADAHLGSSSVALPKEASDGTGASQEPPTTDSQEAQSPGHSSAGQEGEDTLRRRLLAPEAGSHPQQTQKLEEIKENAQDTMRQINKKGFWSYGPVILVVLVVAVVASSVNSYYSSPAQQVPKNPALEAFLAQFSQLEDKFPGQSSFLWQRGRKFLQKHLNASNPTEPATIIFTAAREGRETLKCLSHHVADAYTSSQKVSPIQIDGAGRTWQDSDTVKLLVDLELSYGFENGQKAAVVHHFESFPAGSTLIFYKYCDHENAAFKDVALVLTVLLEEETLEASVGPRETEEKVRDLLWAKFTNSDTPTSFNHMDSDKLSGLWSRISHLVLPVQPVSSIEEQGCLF
# Neurogenic locus notch homolog protein 2 (Homo sapiens), sequence (Q04721 whole entry, looked up, canonical isoform): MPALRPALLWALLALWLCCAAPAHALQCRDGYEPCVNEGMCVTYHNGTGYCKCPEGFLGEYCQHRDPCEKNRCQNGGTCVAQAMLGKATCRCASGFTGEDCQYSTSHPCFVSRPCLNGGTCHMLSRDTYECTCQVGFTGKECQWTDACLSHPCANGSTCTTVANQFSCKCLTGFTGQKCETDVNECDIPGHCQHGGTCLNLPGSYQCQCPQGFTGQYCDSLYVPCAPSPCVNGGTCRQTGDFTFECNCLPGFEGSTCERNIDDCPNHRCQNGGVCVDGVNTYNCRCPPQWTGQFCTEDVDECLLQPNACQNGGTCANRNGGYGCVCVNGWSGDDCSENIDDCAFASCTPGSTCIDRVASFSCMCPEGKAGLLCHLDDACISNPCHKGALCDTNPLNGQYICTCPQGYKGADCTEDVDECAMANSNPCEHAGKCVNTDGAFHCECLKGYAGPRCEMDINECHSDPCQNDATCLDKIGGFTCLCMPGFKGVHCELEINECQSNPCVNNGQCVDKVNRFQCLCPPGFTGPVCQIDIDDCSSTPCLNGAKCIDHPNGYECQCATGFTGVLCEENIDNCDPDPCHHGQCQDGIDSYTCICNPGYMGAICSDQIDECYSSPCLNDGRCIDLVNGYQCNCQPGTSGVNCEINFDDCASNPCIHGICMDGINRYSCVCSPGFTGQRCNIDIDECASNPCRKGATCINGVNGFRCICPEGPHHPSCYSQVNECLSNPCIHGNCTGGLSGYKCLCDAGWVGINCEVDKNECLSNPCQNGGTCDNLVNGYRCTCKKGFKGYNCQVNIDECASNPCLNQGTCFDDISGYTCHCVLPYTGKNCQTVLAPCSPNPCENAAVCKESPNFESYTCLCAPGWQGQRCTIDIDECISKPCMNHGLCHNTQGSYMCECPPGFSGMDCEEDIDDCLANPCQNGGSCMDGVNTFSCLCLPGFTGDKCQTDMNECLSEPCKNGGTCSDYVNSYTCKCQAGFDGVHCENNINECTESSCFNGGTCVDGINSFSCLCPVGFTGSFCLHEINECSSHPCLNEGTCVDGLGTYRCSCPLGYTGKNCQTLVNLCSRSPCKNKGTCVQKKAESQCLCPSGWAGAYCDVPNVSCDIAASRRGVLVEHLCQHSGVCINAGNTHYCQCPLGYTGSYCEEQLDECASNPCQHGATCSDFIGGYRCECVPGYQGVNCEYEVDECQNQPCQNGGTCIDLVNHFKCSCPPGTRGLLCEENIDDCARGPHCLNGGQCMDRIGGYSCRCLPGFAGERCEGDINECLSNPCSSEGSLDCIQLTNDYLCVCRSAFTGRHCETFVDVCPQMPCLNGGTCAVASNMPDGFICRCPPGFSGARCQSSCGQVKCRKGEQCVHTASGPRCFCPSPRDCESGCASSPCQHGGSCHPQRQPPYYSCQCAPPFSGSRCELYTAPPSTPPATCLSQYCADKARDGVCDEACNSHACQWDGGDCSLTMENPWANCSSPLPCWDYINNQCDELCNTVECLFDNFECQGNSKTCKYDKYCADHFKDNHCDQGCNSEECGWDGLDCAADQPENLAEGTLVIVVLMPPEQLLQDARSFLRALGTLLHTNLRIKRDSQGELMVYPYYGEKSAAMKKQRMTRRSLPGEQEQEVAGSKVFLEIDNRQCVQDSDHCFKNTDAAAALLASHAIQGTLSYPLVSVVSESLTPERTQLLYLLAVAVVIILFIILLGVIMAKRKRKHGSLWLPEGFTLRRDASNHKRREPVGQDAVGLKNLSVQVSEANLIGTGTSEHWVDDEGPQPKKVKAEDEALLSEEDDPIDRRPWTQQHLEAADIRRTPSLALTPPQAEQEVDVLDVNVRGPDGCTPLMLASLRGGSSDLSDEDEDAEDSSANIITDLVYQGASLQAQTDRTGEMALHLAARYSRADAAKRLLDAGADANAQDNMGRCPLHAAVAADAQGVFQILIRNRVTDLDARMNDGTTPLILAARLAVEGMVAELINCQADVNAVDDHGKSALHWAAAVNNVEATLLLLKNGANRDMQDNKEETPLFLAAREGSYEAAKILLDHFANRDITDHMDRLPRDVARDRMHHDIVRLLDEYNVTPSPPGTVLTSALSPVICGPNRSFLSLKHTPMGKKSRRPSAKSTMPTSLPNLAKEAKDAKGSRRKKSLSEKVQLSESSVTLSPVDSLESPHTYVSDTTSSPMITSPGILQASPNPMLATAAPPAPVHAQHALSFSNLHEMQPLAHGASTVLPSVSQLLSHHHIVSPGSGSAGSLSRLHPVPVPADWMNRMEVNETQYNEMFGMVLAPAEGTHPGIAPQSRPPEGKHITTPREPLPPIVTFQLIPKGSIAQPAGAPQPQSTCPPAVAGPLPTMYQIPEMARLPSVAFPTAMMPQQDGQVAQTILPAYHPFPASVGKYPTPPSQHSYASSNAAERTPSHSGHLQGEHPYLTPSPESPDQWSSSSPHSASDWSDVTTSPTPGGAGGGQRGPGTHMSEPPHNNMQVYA
# Pro-neuregulin-1, membrane-bound isoform (Homo sapiens), sequence (Q02297 whole entry, looked up, the tested form may be a part, canonical isoform): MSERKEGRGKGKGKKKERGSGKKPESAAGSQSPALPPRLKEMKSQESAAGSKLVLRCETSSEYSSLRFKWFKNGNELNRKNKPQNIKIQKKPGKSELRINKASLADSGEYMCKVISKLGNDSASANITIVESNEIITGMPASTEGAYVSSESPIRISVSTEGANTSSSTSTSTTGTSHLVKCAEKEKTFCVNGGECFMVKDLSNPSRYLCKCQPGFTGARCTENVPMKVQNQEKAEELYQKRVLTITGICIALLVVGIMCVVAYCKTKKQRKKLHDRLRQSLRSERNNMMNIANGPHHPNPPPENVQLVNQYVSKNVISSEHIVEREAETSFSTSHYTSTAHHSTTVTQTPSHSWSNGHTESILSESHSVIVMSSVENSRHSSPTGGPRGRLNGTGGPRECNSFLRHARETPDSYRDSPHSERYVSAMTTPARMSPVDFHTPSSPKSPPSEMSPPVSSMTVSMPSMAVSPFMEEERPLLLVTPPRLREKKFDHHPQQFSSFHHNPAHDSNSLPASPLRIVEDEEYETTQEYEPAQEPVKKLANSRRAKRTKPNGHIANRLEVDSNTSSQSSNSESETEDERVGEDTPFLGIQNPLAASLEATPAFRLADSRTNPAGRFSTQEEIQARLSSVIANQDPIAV
Compound,composite z-score [1],composite z-score [2],composite z-score [3],composite z-score [4],composite z-score [5],composite z-score [6],composite z-score [7],z-score [8],composite z-score [9],composite z-score [10],composite z-score [11],z-score [12],z-score [13],z-score [14],composite z-score [15],z-score [16],composite z-score [17],composite z-score [18],composite z-score [19],composite z-score [20]
CC(CCN1CCCc2nc(C)c(C)cc21)=NO[C@@H](C)c1cn([C@H](CO)Cc2ccccc2)nn1,-0.102,0.417,-0.0257,0.389,0.414,-0.19,0.28,-0.0338 (inactive),0.4,-0.277,0.279,0.72 (inactive),0.47 (inactive),0.672 (inactive),0.577,0.923 (inactive),-0.114,0.78,0.713,-0.0493
CO[C@H]1COC(=O)[C@H](CCSC)NC(=O)CC=C[C@@H](C)[C@H](OC)COC(=O)[C@@H](OCc2ccccc2)C=C[C@@H]1C,-0.459,0.633,-0.188,0.227,0.133,-0.388,0.597,0.306 (inactive),-0.276,-0.134,1.56,-0.772 (inactive),-0.282 (inactive),-1.65 (inactive),-1.05,-0.317 (inactive),-0.0131,1.39,0.472,-0.0531
COCOc1ccc(Br)cc1C(=O)C=Cc1ccc2c(c1)OCO2,-0.289,0.738,-0.0878,0.313,0.315,-0.302,-0.645,-2.06 (inactive),0.13,-0.226,0.253,-0.827 (inactive),-7.01 (inactive),32.1 (active),-0.57,0.368 (inactive),-0.16,0.698,0.0871,-0.0834
CCN1C(=O)[C@H]2[C@H]3[C@H](O)[C@H](O)CC(=NO[C@@H]4O[C@H](CO)[C@@H](O)[C@H](O)[C@H]4O)[C@H]3CC[C@H]2C1=O,-0.396,1.06,-0.138,0.235,1,0.259,0.108,-1.07 (inactive),0.293,0.0274,-0.26,-0.862 (inactive),-0.238 (inactive),-0.14 (inactive),-0.127,0.12 (inactive),-0.204,0.484,0.65,-0.128
O=C1C[C@@H](O)[C@@H](O)[C@@H]2[C@@H]3C(=O)N(Cc4ccccc4)C(=O)[C@@H]3CC[C@H]12,-0.344,0.49,-0.129,0.339,0.438,0.235,0.632,-0.725 (inactive),0.256,0.0053,-0.326,0.179 (inactive),-0.253 (inactive),-0.138 (inactive),-0.14,-0.188 (inactive),-0.107,0.497,0.545,-0.0171
O=C1[C@H]2[C@H]3[C@H](O)[C@H](O)CC(=NO[C@@H]4O[C@H](CO)[C@@H](O)[C@H](O)[C@H]4O)[C@@H]3CC[C@H]2C(=O)N1C[C@@H]1CCCO1,-0.603,-0.038,-0.0908,0.529,1.06,-0.0236,0.298,0.746 (inactive),0.254,0.0505,1.08,0.57 (inactive),-0.0413 (inactive),-0.0603 (inactive),1.21,0.415 (inactive),-0.0683,-0.287,0.979,0.0934
CC(=O)OC[C@H]1O[C@H](CC=NOC(C)CN2CCCCc3nc(C)c(C)cc32)C=C[C@@H]1OC(C)=O (stereo not given in full),-0.349,2.35,-0.071,0.325,0.965,0.0843,0.978,0.851 (inactive),0.0013,0.158,1.54,-0.814 (inactive),-0.0245 (inactive),-0.151 (inactive),1.51,0.522 (inactive),0.176,1.13,1.01,0.43
CCOC(=O)NN=C1C[C@@H](O)[C@@H](O)[C@@H]2[C@@H]3C(=O)N(C[C@@H]4CCCO4)C(=O)[C@@H]3CC[C@H]12,-0.548,-0.274,-0.0217,0.217,0.701,0.203,0.34,0.577 (inactive),-0.0482,-0.143,0.611,-1.43 (inactive),-0.318 (inactive),-0.0602 (inactive),0.448,0.416 (inactive),-0.179,0.481,0.411,-0.0668
CON=C(C)CCN1CCCCc2nc(C)c(C)cc21,0.367,1.01,0.0121,0.241,0.133,0.525,0.93,0.997 (inactive),0.437,-0.0296,0.46,-0.114 (inactive),-0.0037 (inactive),-0.508 (inactive),0.799,0.165 (inactive),0.0945,0.572,0.397,0.0978
COC(OC)[C@@H](C)[C@H](OC)[C@@H](C)[C@H](OC)c1ccccc1,-0.405,0.594,-0.138,0.238,-0.0257,-0.445,-0.561,-0.406 (inactive),-0.0188,-0.0645,-0.478,-1.94 (inactive),-0.656 (inactive),-0.213 (inactive),-1.37,0.17 (inactive),0.308,0.467,0.181,-0.117
